# Assay outcomes as filed in PubChem BioAssay.
# Hits are enriched below; roughly 19% of the tested compounds scored in any of these assays.
# IL-1B inflam inh: inhibitors of inflammasome signaling (IL-1 beta secretion) | THP-1 LPS/ATP IL-1B secretion, AlphaLISA, 16 h; stronger effect = lower value | activity change, % at 57.5 µM | 360,000 compounds, 4.7% hits; in the data active means activity change below about -50%; inconclusive means mostly about -30% to -49%
#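 Secreted IL-1B measured by AlphaLISA bead assay after 16 h compound exposure of THP-1 cells; compounds (final up to 57.5 uM) added 1 h before LPS (250 ng/mL) and ATP (1.25 mM) stimulation; lower signal means less secretion.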
# HT1080NT lethal: kills 2HG-producing HT-1080-NT fibrosarcoma cells; HT-1080-NT fibrosarcoma viability, CellTiter-Glo ATP luminescence, 48 h; 360,000 compounds, 1.6% hits; Potency, µM (titrated, usually from 46.1 µM), for the others: at the highest dose activity, negative = less viability, most hits filed as cytotoxic;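 further: NT is the 2HG producing partner of a matched IDH1 knockdown line; potency means the concentration at half of the fitted maximal effect; 0% = DMSO-treated cells and -100% = media-only wells without cells; nearly all actives have a fitted effect of over 55% in size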
#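 Luminescent CellTiter-Glo readout after 48 hours of compound exposure at 37 degrees C defined viability of HT-1080-NT cells. Activity was normalized to DMSO wells and cell-free media wells; concentration-response curves were fitted and assigned curve classes.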
# HT1080 IDH1KD tx: kills HT-1080 cells with IDH1 knockdown; Potency, µM (series often up to 46.1 µM), for the others: at the top dose activity, negative = toxicity, most hits filed as cytotoxic; HT-1080 IDH1 knockdown viability, ATP luminescence, 48 h; 360,000 compounds, 2% hits; AID 686971;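 further: potency means the concentration at half of the fitted maximal effect; 0% = DMSO wells and -100% = cell-free medium wells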
#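 In this qHTS, HT-1080 cells depleted of IDH1 are exposed for 48 h at 37 °C to compound titrations. Toxicity is scored from CellTiter-Glo luminescence, with DMSO as full viability and medium alone as none.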
# TDP1 cell CPT: DT40-hTDP1 cell growth loss with CPT. 420,000 compounds, 12% hits. Potency, µM (doses to about 46.2 µM), inactives show top-dose activity change, negative = growth inhibition, actives largely listed as inhibitors. chicken DT40 Tdp1-/-;hTDP1 cells + 20 nM CPT, ATP luminescence, 48 h; further: potency means the concentration at half of the fitted maximal effect; nearly all actives have a fitted effect of over 55% in size
#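 Chicken DT40 Tdp1-/- cells stably complemented with human TDP1 were seeded at 400 cells/well in medium containing 20 nM camptothecin, exposed to pin-transferred compounds, and grown at 37 °C for at least 48 hr. Viability was read as ATP luminescence.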
# DT40 TDP1 no CPT: qHTS for Inhibitors of human tyrosyl-DNA phosphodiesterase 1 (TDP1): qHTS in cells in absence of CPT | DT40 Tdp1-/- hTDP1 cells, no CPT, ATP luminescence, 48 h | Potency, µM (series often up to 46.2 µM), without a hit: at the top dose activity change, negative = growth inhibition, hits mostly inhibitors | 420,000 compounds, 15% hits; further: potency means the concentration at half of the fitted maximal effect; nearly all actives have a fitted effect of over 55% in size
#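 Luminescent ATP content (CellTiter-Glo) served as the growth readout. Knockout chicken DT40 cells expressing human TDP1 were exposed to compounds without camptothecin for a minimum 48 hr at 37 °C.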
# Active calls of the source: *; ? = inconclusive; · = not tested or not shown; ! = not confirmed by another sample. Unless noted, the call rests on the fitted dose curve; in most records, active means well fitted curve in the direction sought with a large enough effect; inconclusive means small, poorly fitted or top-dose-only effect, or another doubt; inactive means no such curve, though single readings can be large; an effect the other way counts as inactive or inconclusive. Unless noted, on the % scale 0 is the no-effect control and ±100 the full control effect.
SMILES,IL-1B inflam inh,HT1080NT lethal,HT1080 IDH1KD tx,TDP1 cell CPT,DT40 TDP1 no CPT
O=C(CSc1cn(Cc2cccc(F)c2)c2ccccc12)NCc1ccc(F)cc1,11.8,-1.4%,?,-6.8%,-6.3%
CN1CCc2c(sc(NC(=O)C3CCCCC3)c2C(N)=O)C1,-21.1,-2.9%,-1.8%,15.7%,1.2%
O=c1[nH]c(=O)n([C@H]2C[C@H](O)[C@@H](CO)O2)cc1F,41.0,0.461µM*,0.731µM*,3.26µM*,0.0366µM*
Cn1cnc2c(cnn2C)c1=O,-14.0,7.7%,22.1%,3.0%,-7.0%
CCc1ccccc1OCCOc1ccc(C)cc1OC,25.9,39.5%,18.1%,?,29.1µM*
CCS(=O)(=O)N1CCCc2cc(C(=O)Nc3cccc(C(C)=O)c3)ccc21,·,·,·,?,25.9µM*
COC(=O)c1c(C)oc2ccc(N(C(=O)c3ccncc3)S(=O)(=O)c3ccc(C)cc3C)cc12,?,23.1µM*,?,2.59µM*,4.11µM*
CC1=C(C(=O)N2CCOCC2)CC(CC(=O)NC(c2ccccc2)c2ccccc2)C(=O)N1CCC1=CCCCC1 (stereo unspecified),-18.7,-19.1%,-17.0%,?,?
COc1ccccc1-c1ccc(C(=O)N(C)CC2COCCO2)c(N2CCN(c3ccccc3F)CC2)n1 (stereo unspecified),·,·,·,-7.7%,-9.5%
C/C=C1\C2C=C(C)C[C@@]1(N)c1ccc(=O)[nH]c1C2,·,·,·,19.0%,-0.6%
COCCNC(=O)C1CCCN(C(=O)c2ccc3sccc3c2)CC1 (stereo unspecified),0.0,11.3%,24.4%,-13.3%,3.7%
COc1ccc(-c2cn3c(n2)sc2cc(C(=O)Nc4cc(Cl)ccc4C)ccc23)cc1,·,·,·,6.51µM*,2.91µM*
O=C(O)C1=CC[C@@H](c2ccc(Cl)cc2)N(S(=O)(=O)c2ccc(Cl)cc2)[C@H]1c1cccc(Cl)c1,37.1,1.4%,-11.3%,-23.0%,-8.3%
c1ccc(-c2cc(-c3nn4c(-c5ccco5)nnc4s3)c3ccccc3n2)cc1,18.7,-22.5%,?,7.08µM*,4.47µM*
CCn1c(=O)c(=O)[nH]c2cc(C(=O)N(C)Cc3ccc(OC)c(F)c3)ccc21,21.8,16.5%,3.8%,-18.7%,-16.9%
O=c1nccc(NCc2ccco2)[nH]1,2.5,-0.4%,18.3%,1.0%,-7.9%
C[C@H](CO)N1C[C@H](C)[C@H](CN(C)C(=O)Nc2ccccc2)OCc2cnnn2CCCC1=O,9.3,5.7%,13.4%,8.0%,-12.6%
N#C/C(=C\c1cc([N+](=O)[O-])ccc1Cl)C(N)=O,-88.8*,?,?,2.59µM*,2.91µM*
COc1ccc(N2CCN(C(=O)NC34CC5CC(CC(C5)C3)C4)CC2)cc1,38.6,-14.1%,-16.7%,?,23.1µM*
c1ccc(C[C@H]2CNCCN2CC2CCCCC2)cc1,-23.5,-4.5%,-4.3%,?,16.4µM*
CC(OC(=O)c1nsc(Cl)c1Cl)C(=O)NC(C)(C)C (stereo unspecified),1.5,8.0%,8.0%,-3.7%,-3.8%
COC(=O)c1ccc(OCC2c3cc(OC)c(OC)cc3CCN2C(=O)C2CC2)cc1 (stereo unspecified),?,?,-18.4%,?,?
O=C1CC(N2CCC(O)CC2)C(=O)N1c1ccc(Br)cc1 (stereo unspecified),0.0,4.5%,8.3%,?,?
O=C(NCC(=O)N1CCN(S(=O)(=O)/C=C/c2ccccc2)CC1)c1ccccc1F,16.7,-2.6%,?,3.2%,0.9%
C=CC[C@@H]1/C=C(\C)C[C@H](C)C[C@H](OC)[C@H]2O[C@@](O)(C(=O)C(=O)N3CCCC[C@H]3C(=O)O[C@H](/C(C)=C/[C@@H]3CC[C@@H](O)[C@H](OC)C3)[C@H](C)[C@@H](O)CC1=O)[C@H](C)C[C@@H]2OC,·,·,·,3.35µM*,2.99µM*
SMILES,IL-1B inflam inh,HT1080NT lethal,HT1080 IDH1KD tx,TDP1 cell CPT,DT40 TDP1 no CPT
Cc1nnc(SCc2cc(=O)n3cccc(C)c3n2)s1,·,·,·,?,0.8%
CC(/C=N/NC(=O)c1nnn(-c2nonc2N)c1CN(C)C)=C\c1ccco1,-0.7,0.5%,-3.4%,-19.0%,-21.9%
COc1ccccc1OCCOCCN1CCCC1,14.3,5.1%,7.8%,8.4%,4.2%
Cc1cccc(N2CCN(C(=O)c3ccc(N4CCCC4=O)cc3)CC2C)c1 (stereo unspecified),-20.6,-3.9%,-15.3%,?,?
O=C(Nc1ccccc1)N1CCN(c2nc(-c3ccccc3)ns2)CC1,-7.5,-29.5%,-12.5%,23.1µM*,16.4µM*
COc1cccc(N2CCN(CC(=O)C34CC5CC(CC(C5)C3)C4)CC2)c1,0.0,0.2%,3.0%,2.6%,-15.7%
O=C(NCc1ccc(F)cc1)N1CCN(C(=O)c2ccccc2)CC1,-4.1,0.9%,2.0%,-10.5%,-25.6%
O=C(Nc1cccnc1)c1ccco1,-2.9,-27.7%,?,?,23.1µM*
CC(=O)Nc1cccc(NC(=O)c2cccc(OCc3ccccc3)c2)c1,68.3,-17.1%,-14.4%,20.6µM*,18.4µM*
CCOC(=O)C1=C[C@@H](C2CCCC2)N(S(=O)(=O)c2ccc([N+](=O)[O-])cc2)[C@H]1c1ccccc1,23.6,?,?,20.6µM*,11.6µM*
COc1ccc(NS(=O)(=O)c2cc(NC(=O)C3CC3)ccc2N2CCOCC2)cc1,-3.4,3.3%,-25.2%,-17.2%,-29.1%
CC(C)CN(C#N)c1nc(N2CCOCC2)nc(N2CCOCC2)n1,-9.9,-23.1%,-13.2%,11.6µM*,11.6µM*
CC(NC(=O)/C=C/c1cnc2ccccc2n1)C12CC3CC(CC(C3)C1)C2 (stereo unspecified),-12.9,-6.1%,-0.3%,?,18.4µM*
COc1ccccc1CCC(=O)OCC(=O)Nc1ccc(C(N)=O)cc1,19.0,9.0%,6.9%,14.6µM*,-99.2%
N#Cc1ccc(CN2CC3(CCN(C(=O)c4ccncc4)CC3)C2)cc1,·,·,·,9.1%,-13.7%
CC1=CC(C)(C)NC(=S)N1c1cccc(C)c1,-26.1,8.91µM*!,8.91µM*!,?,?
CCCc1cc2c(=O)c(-c3ccc4c(c3)OCCO4)c(C)oc2cc1OS(C)(=O)=O,-10.9,?,?,18.4µM*,23.1µM*
N=c1c2c(n(Cc3cccc(Cl)c3)c3c1CCC3)CCCC2,-78.6*,6.31µM*,10µM*,2.59µM*,1.84µM*
Nc1ccccc1C#Cc1ccc([N+](=O)[O-])cc1,-11.3,-20.4%,-10.3%,-26.7%,?
O=C(Nc1cccnc1)C1=NN(C2CCS(=O)(=O)C2)C(=O)CC1 (stereo unspecified),14.3,8.3%,7.5%,-17.0%,-26.0%
Cc1csc(N(C(=O)c2cccc(S(=O)(=O)N3CCCC3)c2)c2ccccc2)n1,7.6,-1.3%,-2.4%,20.6µM*,18.4µM*
Oc1ccc(/C=N/n2c3ccccc3c3ccccc32)cc1,6.9,?,23.1µM*,?,16.4µM*
